Measured values as given in the supplement of paper PMC3334620.
Whole data set: some 33,000 sequences, median “E-score (-0.5 to 0.5)” near -0.04, cut for the highest 2% near 0.36. This excerpt belongs to a sample that is enriched for the highest values.

Target: T1, Hmlalpha2 (UniProt P0CY09)
T1 sequence: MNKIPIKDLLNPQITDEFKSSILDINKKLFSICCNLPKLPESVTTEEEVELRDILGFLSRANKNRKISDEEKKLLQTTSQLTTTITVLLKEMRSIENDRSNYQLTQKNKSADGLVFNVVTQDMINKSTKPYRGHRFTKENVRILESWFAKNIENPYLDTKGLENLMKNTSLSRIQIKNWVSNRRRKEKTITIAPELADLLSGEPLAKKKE
Experiment: PBM E-score (8-mer binding enrichment) (E-score (-0.5 to 0.5)); higher = stronger / more preferred TF binding
Settings: protein concentration: 200 nM; construct: GST-full length
How it was run: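 Masliner-normalised scans of fluorescent anti-GST signal were the basis for scoring. That signal came from GST-tagged yeast transcription factors applied at about 100-200 nM to double-stranded universal all-10-mer Agilent arrays on fresh or once-stripped slides. Each ungapped eight-base word, pooled with its reverse complement, received an E-score from the Universal PBM Analysis Suite.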

Sequence | PBM E-score
ACACAACC | 0.305
GCATAAGC | 0.119
AATACCCT | -0.0975
AAGCGTGG | -0.0995
CTCCAGGC | -0.185
GAGGAAGC | -0.231
ACTACATG | 0.43
CATGTATA | 0.466
ATCTCACC | -0.126
CGGTGCGC | -0.279
ACCCGACC | -0.145
GATGTTTA | 0.223
ATCATGTA | 0.472
ACGTATTA | 0.345
CTCTGACA | 0.132
CGTGTATC | 0.332
ACACGAGG | 0.292
CTTTGTAA | 0.414
ACAACATC | 0.263
GTACGTAA | 0.34
GCTTACAA | 0.275
ATTACAGG | 0.352
ATCATGGG | -0.0934
TAACACCA | 0.314
AGCCCTAA | 0.00565

Sequence | PBM E-score
GTACAACA | 0.395
CTTCTAGC | -0.197
GGGTACAA | 0.0999
GTGTAAAC | 0.474
GGTGAGTA | 0.135
ACTTTGCC | -0.0921
ACACGGGC | 0.325
ACATGGGA | 0.33
CGTAATAC | 0.378
ATAACATC | 0.327
GCAAGCTA | 0.0155
CTTTCTTC | -0.09
ACTATCTG | -0.156
ATGTCAAT | 0.4
CCATAACA | 0.333
ACACGAGT | 0.389
GATTAACA | 0.413
GTTGTGGA | 0.0527
ACTTGGAA | -0.144
CCCATTCG | -0.0725
CGCTGATC | -0.177
CCATGACG | -0.105
AATACAGC | 0.0849
AATTAACC | 0.104
CTATTACA | 0.442

Sequence | PBM E-score
CGCGTATA | 0.372
GAAATGTA | 0.0891
GAACACAA | 0.319
TACGTATA | 0.327
GTGAAGAA | 0.181
ACATAGCA | 0.392
AGTAATAC | 0.211
GCGCAAGA | -0.0432
ATACATGA | 0.465
TACATGGA | 0.429
CACGCGGA | 0.109
CGCATAGC | -0.0965
CCCTTTAC | 0.134
GGTCGACC | -0.0813
TACACATA | 0.408
CACACGGG | 0.218
ATACTGGA | 0.0598
CCTACACG | 0.393
ATGACACG | 0.404
ACACGCAG | 0.313
CGAAGAGC | -0.12
CAGGGCCG | -0.121
CTATGGAC | -0.125
ACCACGTA | 0.254
CACGGTGA | 0.155

Sequence | PBM E-score
CTTCAATA | 0.173
CTTAACAA | 0.307
AAATAACA | 0.316
GTTAACAA | 0.366
AAATACTT | 0.208
ATGTACAG | 0.289
GACGTGTA | 0.41
TCATTAAA | 0.263
GCACGGTA | -0.0709
ACATAGGG | 0.251
AAGTGTAT | 0.194
ACATTACA | 0.449
AGCATGTA | 0.458
CGAAACTC | -0.242
CAAGTCTG | -0.00344
ACATATAT | 0.27
CATGTGTC | 0.152
GGTTAAAA | 0.28
CTCTTCGC | -0.205
ACATGTCG | 0.343
TACATGTA | 0.479
TATACACA | 0.437
AATGCCCA | 0.0243
CATAACAC | 0.397
AGCGCGCA | 0.0691

Sequence | PBM E-score
ATGCCCTG | -0.0289
CTTGTACC | 0.0814
GGGTAAAC | 0.0624
ATCTCGGA | -0.115
AACACGCG | 0.406
CCGTGTAG | 0.452
CAGTAAAA | 0.134
CCACACAG | -0.0322
GAATGCTC | -0.225
CCCTTTAG | -0.261
ATACACCG | 0.145
AGTAATAA | 0.257
ATACATAT | 0.393
AATCCGTG | -0.129
TATTACAA | 0.416
GATTTACA | 0.429
CATGCGCC | -0.0099
GGGTTCGA | -0.248
ACTGTGTA | 0.443
CCAAGCGC | -0.0307
GGGCAGAA | 0.0375
ACGGGTTG | -0.15
AAGATACC | -0.0459
CTAGGCGC | -0.158
ACATGTGG | 0.312

Sequence | PBM E-score
AGCATGTG | 0.22
AGACGATC | -0.29
ACATATGG | 0.104
ACCTTGTA | 0.402
ACGTGTTG | 0.415
CCTGTACA | 0.304
CACAGGTC | -0.101
GATCTACA | 0.345
ACCTAAAC | 0.098
GACTTGGC | -0.347
CTTACAGA | 0.0289
AGTCTGCG | -0.0616
AACATGCA | 0.417
ACACATGT | 0.394
GTACGCAA | 0.155
CTACAAAA | 0.0813
CCTTGCCC | -0.198
GCTACAAA | 0.0715
ATATCGGA | -0.0245
GGTTGTAA | 0.342
ACCACCGT | -0.0982
ACCCCTAT | -0.208
CACCGACG | 0.00164
GCCTATGA | -0.147
CCGATCAA | -0.0314

Sequence | PBM E-score
TAAACATA | 0.416
GCACGGAC | -0.0335
ACACGCGA | 0.378
GGTAAACA | 0.333
AAACATAC | 0.267
CCATGGTA | 0.00138
CGAAGATA | -0.04
ACTGCTTG | -0.00682
ACATGACC | 0.38
ACCAATTA | 0.195
GGTGTACA | 0.211
AATAACTG | 0.0798
CGGAACCC | -0.13
GCTTGTAC | 0.243
ACTCCACA | 0.0494
TTTCGAAA | 0.0465
CCCAGAAA | -0.0348
AAGATCAC | -5e-05
GGCGGTCA | -0.283
AGTCTATC | -0.0461
AGTAGATG | 0.136
GTTCTACA | 0.29
TGCGTAAA | 0.441
CAGCCTTC | -0.301
AATAATAA | 0.311

Sequence | PBM E-score
GGATGTTA | 0.299
ATTATACA | 0.34
ACGTGTAG | 0.429
TAATAACA | 0.387
GTTGTATA | 0.38
CGGTGGTA | -0.0335
ATGTCGGA | 0.0661
TCAAGCCA | -0.0161
ACCTTGGC | -0.242
ACGTGTAC | 0.382
ATAATACA | 0.38
ATAGAACA | 0.164
GTCCCTTA | -0.127
ATGAACAT | 0.323
CTTTAACA | 0.363
CACATGGA | 0.197
ATATTACC | 0.187
CTTTTGCA | 0.105
CACTTACA | 0.281
ACTTAGAT | 0.132
AAAACGTT | 0.0264
CGCGTAGA | 0.359
ATTCCTGA | -0.0807
GGTTGAAC | 0.081
CCCGATAC | -0.0785

Sequence | PBM E-score
ATGCTGGC | 0.0473
AGCAAGTC | -0.0673
ATAGACTG | -0.0652
CTGTCAAC | 0.198
CTCGTCAC | -0.0377
CATCAAGC | -0.116
GTTTGACA | 0.303
GTTGTAAA | 0.385
ACTTGTGA | 0.148
ATAACCAC | -0.0123
CGTTTAAG | -0.102
GATGTAAA | 0.433
ACTACGTG | 0.144
GATATGTA | 0.345
ATGAGGAA | 0.0377
ACTGTAAA | 0.222
AGTATGCG | 0.0952
GTTGAGCA | 0.111
GCTGTACA | 0.154
AAGGGATC | -0.156
GTAATACA | 0.397
AGATACAA | 0.276
AAGGGTGC | -0.233
GCGTGTCC | 0.142
GTGTATAA | 0.391

Sequence | PBM E-score
CCGTGTTC | 0.328
GTGTATTA | 0.421
ACTGCTCG | -0.0631
GTGTCAAC | 0.305
AAATTTAT | 0.201
ATATAACA | 0.384
TAATTACA | 0.462
CTCTGCAA | -0.0611
ATTGTACA | 0.403
CGCTTACA | 0.287
GTTATACA | 0.4
TCGTAAAA | 0.237
GCACACAA | 0.155
CCCATGGA | -0.1
CTGTAAAG | 0.244
CTCTACAA | 0.277
ATCGTGTA | 0.475
AGGCCTTC | -0.156
AGACGACG | -0.129
AGAACATA | 0.248
TAGTCGCA | -0.085
ACATGCGG | 0.289
CTATGTGA | 0.172
CAATTACG | 0.349
ACAACATA | 0.382

Sequence | PBM E-score
ATGAGGTA | 0.136
ATGTATAC | 0.435
CGACATGA | 0.319
CCTTGTAG | 0.195
ATATACAG | 0.131
GGACATAA | 0.05
CTTGCTTC | 0.0506
ACAGCCGG | -0.073
CCCATGTA | 0.447
TTTCAAAA | 0.17
AGAATAGC | -0.15
GAATTTGA | -0.109
TTGTAAAA | 0.392
CGACATGC | 0.311
AACATGAA | 0.397
ATACTGAT | 0.126
TATCCTAA | 0.00317
CAACACAC | 0.349
TTACAAAA | 0.266
AATTTCAC | 0.0769
GATGTGGA | -0.0421
CACACGCG | 0.264
TCGACAGA | -0.0778
CACATAAC | 0.242
CACACATA | 0.214

Sequence | PBM E-score
ACATGATG | 0.348
ATGGTATA | 0.178
ATGTACAT | 0.457
ATGTATTA | 0.428
GCTAAGGA | -0.195
TCTTAACA | 0.404
ATATTGGG | -0.261
CGCGTTAG | 0.3
CAATACAG | 0.0335
ACTGTAAG | 0.0573
CCATTACG | 0.13
GATAAGTA | 0.0843
CCCTTAAA | -0.0696
CGTTTTTA | 0.253
AATACGTG | 0.383
ATATAGGA | 0.0657
GTCGTGGA | -0.154
AGAGATAG | -0.0703
AAGGGCTC | -0.21
ATAACACG | 0.461
ACGTAAGA | 0.29
AAGCACGC | 0.0885
CGATTAAC | 0.149
TAAGTGGA | 0.0716
AATTTACT | 0.296

Sequence | PBM E-score
ATGCTAAG | 0.027
ACGTTGCG | 0.0728
ACAACACC | 0.182
CGGTAATA | -0.00682
CGTAAGTC | 0.0646
CACATTAG | -0.078
ATTGTAAG | 0.0623
ATATGTTA | 0.384
GAAGGCCA | -0.38
CAGCCGTC | -0.132
AGTAACAA | 0.288
AATGTCAA | 0.182
AACTGCTA | -0.0585
ACTTGTAA | 0.381
ATCTACAC | 0.45
CCTTCACA | 0.0306
CCCAAACG | -0.123
GGTGTATA | 0.0823
ATACATAA | 0.392
GAGTTAGA | -0.0875
ACTAACAA | 0.253
CGATTGCG | -0.0285
GATTAACC | -0.108
AACTGTTG | -0.104
CGTAAAAA | 0.345

Sequence | PBM E-score
GAGATAAA | 0.0648
ACATTACG | 0.336
CACGCCCC | 0.0158
ATTCTACG | 0.157
ATTACAAC | 0.4
CGACACGC | 0.243
ACGTACAG | 0.0878
GGCGCGTA | 0.255
GCCATCTA | -0.19
CTGCGCGC | -0.00351
ACGATGTG | 0.19
CCTTGTTA | 0.371
AGATGGAT | -0.265
TCACACAA | 0.23
GTTATCCA | 0.0731
CTCTACAC | 0.368
CCCATGTC | 0.161
ACATATGT | 0.369
AACACGTT | 0.403
